The whole screen tested about 360,000 compounds, of which about 3,800 (1.1%) were called active. Shown is part of a subset that was picked to be rich in actives. Unmarked numbers belong to inactive results.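 Rule for the calls: active = compounds causing at least 50% loss of cell viability in the single-dose screen, relative to plate controls; inactive = the rest.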
test: TRAIL-exposed caspase-8 expressing cell killing – NB7+C8 cells, ATPlite luminescence, TRAIL sensitizer project, primary screen (AID 624354); conditions: at 10 µM, active compounds read high

Compared with Cc1c(Cl)c([N+](=O)[O-])nn1CC(=O)NCCCN1CCOCC1, Cc1c(Br)c([N+](=O)[O-])nn1CC(=O)N1CCN(Cc2ccccc2)CC1 is lower in inhibition (viability loss, TRAIL sensitization): 27.8% for the first, -5.96% for the second.

Going from Cc1ccc(S(=O)(=O)N[C@H]2CCC[C@@H]2O)cc1 to Cc1ccc(NC(=O)N2CCC(C(=O)NCc3ccc(F)cc3)CC2)cc1, the inhibition (viability loss, TRAIL sensitization) rises from 1.92% to 1.96%.

Going from C#CCNc1ccc(C(=O)OCC)cc1 to CCCc1cc(C(=O)Nc2ccc(C(=O)OC)cc2)cs1, the inhibition (viability loss, TRAIL sensitization) falls from 3.56% to -5.01%.

Compared with O=C(O)Cc1ccc(NCc2ccccc2Cl)cc1, O=C(Nc1ccn(Cc2ccccc2F)n1)c1ccc(COc2ccc(Cl)cc2Cl)o1 is higher in inhibition (viability loss, TRAIL sensitization): 8.54% for the first, 11.2% for the second.

Going from CN(C)c1nc(N)nc(CSc2nnnn2-c2cccc3ccccc23)n1 to COc1ccc(OC)c(-n2nnnc2SCC(=O)Nc2cc(C)ccc2OC)c1, the inhibition (viability loss, TRAIL sensitization) falls from 40.6% to -4.79%.

Compared with Cc1ccc(/C=N/NC(=O)c2sccc2OCc2ccc(F)cc2)cc1, Cc1ccc(OCCCC(=O)Nc2ccc3c(c2)OCCO3)cc1 is lower in inhibition (viability loss, TRAIL sensitization): 15.2% for the first, -4.22% for the second.

Compared with Cc1ccccc1CS(=O)(=O)CC1(O)CCN(C(=O)c2cccc(C(F)(F)F)c2)CC1, COc1ccc(NC(=O)c2cc(=O)[nH]c3ccccc23)cc1S(=O)(=O)N1CCOCC1 is lower in inhibition (viability loss, TRAIL sensitization): 8.2% for the first, -0.328% for the second.

Going from CCOc1ccc(N(CC(=O)NC2CCCCCC2)S(=O)(=O)c2c(C)[nH]c(=O)[nH]c2=O)cc1 to O=C(COC(=O)/C=C/c1ccc(OC(F)F)cc1)NC1CCCCC1, the inhibition (viability loss, TRAIL sensitization) falls from 11.6% to -8.42%.

Compared with CCOc1ccc(CCNC(=O)COC(=O)CCS(=O)(=O)c2ccc(C)cc2)cc1OCC, CCc1ccc(CNC(=O)C2CC(=O)N(CCc3ccc(C)cc3)C2)cc1 (stereo unspecified) is higher in inhibition (viability loss, TRAIL sensitization): 6.55% for the first, 8.62% for the second.

Compared with COC(=O)c1cc(NS(=O)(=O)c2ccc3c(c2)c(=O)n(C)c(=O)n3C)cc(C(=O)OC)c1, COC(=O)C[C@@H]1C=C[C@@H](NS(=O)(=O)c2cccc(OC)c2)[C@@H](CO)O1 is lower in inhibition (viability loss, TRAIL sensitization): 15.9% for the first, 4.54% for the second.

Going from CCOC(=O)C1CCN(C(=O)C2CCN(S(=O)(=O)CC)CC2)CC1 to CC(C)C(NC(=O)C1CCC(C(C)(C)C)CC1)C(=O)NCCCN1CCCCC1 (stereo unspecified), the inhibition (viability loss, TRAIL sensitization) rises from -7.6% to 8.66%.

First: CCN(CC(=O)Nc1c(F)cccc1F)C(=O)C1CCC1
Second: CCCNC(=O)c1cc(C2CCCCN2C(=O)OC)on1 (stereo unspecified)
The inhibition (viability loss, TRAIL sensitization) of the first is higher: -2.6% for the first, -21.1% for the second.

Going from COc1ccc(COC(=O)c2n[nH]c3ccccc23)cc1F to COc1cccc(NC(=O)COC(=O)c2ccc3ccccc3n2)c1, the inhibition (viability loss, TRAIL sensitization) falls from -10.3% to -11.3%.

Going from Cc1ccc(C(=O)NC(C)C(c2cccs2)N2CCOCC2)cc1C (stereo unspecified) to COc1ccc(-c2ccnc(SCC(=O)N3CCOCC3)n2)cc1, the inhibition (viability loss, TRAIL sensitization) rises from -23.4% to 28%.

Going from CCOC(=O)C/C(C)=N\Nc1ccc([N+](=O)[O-])cc1[N+](=O)[O-] to CCn1cc(CNC(=O)c2cc([N+](=O)[O-])c(C)c([N+](=O)[O-])c2)cn1, the inhibition (viability loss, TRAIL sensitization) rises from -7.23% to 24.5%.

First: CCOC(=O)C(=Cc1ccccc1)C(=O)c1ccccc1
Second: COc1cccc(C(=O)NNC(=O)/C=C/c2ccccc2)c1
The inhibition (viability loss, TRAIL sensitization) of the first is higher: 18.2% for the first, -32% for the second.

First: O=C(CN1C(=O)NC(Cc2ccccc2)(Cc2ccccc2)C1=O)NCC1CCCCC1
Second: Cc1ccccc1N(C(=O)CNC(=O)c1cccs1)C(C(=O)NC1CCCC1)c1ccncc1 (stereo unspecified)
The inhibition (viability loss, TRAIL sensitization) of the first is lower: -33.8% for the first, 34.8% for the second.

Going from CCC(CC)c1nnc(NS(=O)(=O)Cc2ccccc2)s1 to CCC(CC)c1nnc(NC(=O)C2CCN(C(=O)c3ccco3)CC2)s1, the inhibition (viability loss, TRAIL sensitization) falls from -5.15% to -18.9%.

Compared with C=CCn1cc(Cl)cc(C(=O)Nc2ccccc2)c1=O, C=CCc1c(C)nc2cc(-c3ccccc3)[nH]n2c1=O is higher in inhibition (viability loss, TRAIL sensitization): 6.15% for the first, 30.8% for the second.

First: CCOc1cccc(/C=C/c2ccc3ccccc3n2)c1OC(C)=O
Second: Fc1ccc2cnc(-c3ccccc3)cc2c1
The inhibition (viability loss, TRAIL sensitization) of the first is higher: 47.3% for the first, -5.36% for the second.

First: C=CCCC(=O)N1C[C@H]2CON(C)[C@H]2C[C@H]1c1cccc(Nc2ccccc2)c1
Second: O=C(c1cccs1)N1C[C@H](n2cc(C3CC3)nn2)[C@@H](O)C[C@@H]1c1ccccc1
The inhibition (viability loss, TRAIL sensitization) of the first is higher: -0.674% for the first, -1.93% for the second.

Compared with O=C(NCc1ccc(Cl)cc1)c1cc2c(nc3sccn32)s1, COc1ccc(CCc2nnc(CCC(=O)NCc3cnn(-c4ccccc4C)c3)o2)cc1 is higher in inhibition (viability loss, TRAIL sensitization): 0.401% for the first, 2.59% for the second.

Compared with COc1ccc(C2=Nc3ccccc3NC(=O)C2N(C(=O)c2cc3ccccc3[nH]2)c2ccccc2)cc1 (stereo unspecified), O=c1c(-c2ccc(Cl)cc2)[n+]([O-])c2ccccc2n1OCc1nc2ccccc2[nH]1 is lower in inhibition (viability loss, TRAIL sensitization): -7.09% for the first, -24.1% for the second.

Compared with COc1cccc(-c2ccc(SCC(=O)N3CCN(c4ccccc4)CC3)nn2)c1, Cc1ccc(N2CCN(c3ccc(C)cc3)C2c2ccccn2)cc1 is lower in inhibition (viability loss, TRAIL sensitization): 6.26% for the first, -11.7% for the second.

Going from CC(O)c1nc2c(c(=O)n(C)c(=O)n2C)n1C (stereo unspecified) to Cn1c(=O)c2c(ncn2CC(COCc2ccccc2Cl)OCc2ccccc2Cl)n(C)c1=O (stereo unspecified), the inhibition (viability loss, TRAIL sensitization) falls from -4.64% to -6.46%.

Compared with CCCCN1Cc2c(nc3cc(-c4ccccc4)[nH]n3c2=O)C1=O, Cc1ccc(/C=C2\CCn3c2nc2cc(C(=O)O)ccc2c3=O)c(C)c1 is higher in inhibition (viability loss, TRAIL sensitization): -2.49% for the first, 5.96% for the second.

First: COc1ccc(C(C(=O)NC2CCCCC2)N(C(=O)c2snc(C(N)=O)c2N)c2ccccc2OC)cc1 (stereo unspecified)
Second: COc1ccccc1C(=O)NCCC(=O)N(C)Cc1cccnc1
The inhibition (viability loss, TRAIL sensitization) of the first is lower: 1.04% for the first, 10.4% for the second.

Compared with COC(=O)[C@@]12C[C@@H](CC(=O)N3CCCCC3)C(=O)N(Cc3ccc4c(c3)OCO4)C1=CCC(C)(C)C2, COC(=O)Cc1ccc(OC2(C)CCN(Cc3ccc4c(c3)OCCO4)C2)cc1 (stereo unspecified) is higher in inhibition (viability loss, TRAIL sensitization): -12.6% for the first, -7.8% for the second.

First: Cc1cc(O)ccc1NC1=CC(=O)CC(C)(C)C1
Second: CC(=O)c1c(O)cc2n(c1=O)-c1ccc(Cl)cc1C2(C)C
The inhibition (viability loss, TRAIL sensitization) of the first is lower: 1.23% for the first, 5.66% for the second.

Compared with CC(C)Cn1c(N)c(C(=O)COC(=O)CN2C(=O)C3CC=CCC3C2=O)c(=O)n(C)c1=O (stereo unspecified), CCCc1cc(=O)[nH]c(SCC(=O)N2C(C)CCCC2C)n1 (stereo unspecified) is lower in inhibition (viability loss, TRAIL sensitization): 13.4% for the first, -9.5% for the second.

Compared with O=C(Nc1cccc2cccnc12)c1ccc2sc([C@H]3C[C@H](O)[C@@H](CO)O3)nc2c1, O=C(NCC(O)c1nc2ccccc2[nH]1)c1ccc(Br)cc1 (stereo unspecified) is lower in inhibition (viability loss, TRAIL sensitization): 7.21% for the first, -0.934% for the second.

Compared with CN(Cc1ccccc1)C(=O)COC(=O)/C=C/c1ccc2c(c1)OCO2, COc1nnc(-c2ccc(C)c(S(=O)(=O)N(C)C)c2)c2ccccc12 is higher in inhibition (viability loss, TRAIL sensitization): -10.8% for the first, -6.56% for the second.

First: Cc1cc(C)nc(NC(=O)/C=C/c2ccc(Cl)cc2)n1
Second: CC(=O)c1nnn(-c2ccc(Cl)cc2C#N)c1C
The inhibition (viability loss, TRAIL sensitization) of the first is higher: 2.95% for the first, 2.75% for the second.

Going from N#CCCC(C#N)(c1cccnc1)N1CCOCC1 (stereo unspecified) to CCC1(C)Cc2c(sc3nnn(CC(=O)Nc4ccc(Cl)cc4)c(=O)c23)CO1 (stereo unspecified), the inhibition (viability loss, TRAIL sensitization) rises from -12.1% to -1.52%.

Going from COc1ccc(C(C)(O)c2nc(-c3cc(F)cc(F)c3)cs2)cc1 (stereo unspecified) to Cc1ccc2nc(-c3ccncc3)cc(C(=O)Nc3ccc(OC(F)F)cc3)c2c1, the inhibition (viability loss, TRAIL sensitization) falls from 21% to 14.5%.

First: Cc1ccc(-c2cc(C(=O)NCc3cn(C)nc3C)c3cc(Br)ccc3n2)cc1
Second: Cc1cc(C)n2nc(C(=O)OC(C)C(=O)c3cc(C)c(C)cc3C)nc2n1 (stereo unspecified)
The inhibition (viability loss, TRAIL sensitization) of the first is higher: 12.3% for the first, -12.9% for the second.

For O=C(OC12CC3CC(CC(C3)C1)C2)c1ccc(NCc2cc(O)ccc2O)cc1, the inhibition (viability loss, TRAIL sensitization) was 86.4% (active).
In the case of COC(=O)c1ccc(NCc2cc(O)ccc2O)cc1, the inhibition (viability loss, TRAIL sensitization) is reported as 55.3% (active).
In the case of CC(C)OC(=O)c1ccc(NCc2cc(O)ccc2O)cc1Cl, the inhibition (viability loss, TRAIL sensitization) is reported as 78.8% (active).
For O=C(Nc1ccn(Cc2ccccc2)n1)c1n[nH]c([N+](=O)[O-])c1Cl, the inhibition (viability loss, TRAIL sensitization) was 62.6% (active).
For CC[C@H]1CN2CCc3cc(OC)c(OC)cc3[C@@H]2C[C@@H]1C[C@H]1NCCc2cc(OC)c(OC)cc21, the inhibition (viability loss, TRAIL sensitization) was 53.7% (active).
For CCOC(=O)/C(=C\c1ccc([N+](=O)[O-])cc1)C(=O)c1cc(C(C)=O)c(Nc2ccccc2)s1, the inhibition (viability loss, TRAIL sensitization) was 85.2% (active).
With CCc1ccc(CNC(=O)C2CCN(c3nnc(C)c4c(C)n(-c5ccc(C)cc5)nc34)CC2)cc1 the inhibition (viability loss, TRAIL sensitization) was 84.7% (active).
In the case of COc1cccc(/C=C/c2ccc3ccccc3n2)c1OC(C)=O, the inhibition (viability loss, TRAIL sensitization) is reported as 65.1% (active).
In the case of CCOc1ccc(-c2ccc(SCC(=O)N3CCOCC3)nn2)cc1, the inhibition (viability loss, TRAIL sensitization) is reported as 50.6% (active).
For O=c1c2c(nc3cc(-c4cccc(Cl)c4)[nH]n13)CCCC2, the inhibition (viability loss, TRAIL sensitization) was 63.1% (active).
With COc1ccc(C(C(=O)NC2CCCCC2)N(C(=O)CCl)c2ccccc2Cl)cc1 (stereo unspecified) the inhibition (viability loss, TRAIL sensitization) was 94.5% (active).
With Cc1cc(N=Nc2ccc3ccccc3c2)ccc1O the inhibition (viability loss, TRAIL sensitization) was 55.4% (active).
In the case of CCCc1cc(=O)[nH]c(SCC(=O)c2c(N)n(CC(C)C)c(=O)n(C)c2=O)n1, the inhibition (viability loss, TRAIL sensitization) is reported as 84.5% (active).
With Cc1cccc(NC(=O)/C=C/c2ccc3c(c2)OCO3)n1 the inhibition (viability loss, TRAIL sensitization) was 79.8% (active).
For COc1cccc(/C=C/C(=O)Nc2ccc3c(c2)OCCO3)c1, the inhibition (viability loss, TRAIL sensitization) was 64.9% (active).
For C=CCn1c(C)cc(C2=NNC(=NCC)SC2)c1C, the inhibition (viability loss, TRAIL sensitization) was 92.8% (active).
For O=C(Cc1nc2ccccc2[nH]c1=O)c1ccc(Cl)cc1, the inhibition (viability loss, TRAIL sensitization) was 60.2% (active).
In the case of COc1cc(OC)cc(-c2cc3ccc(F)cc3cn2)c1, the inhibition (viability loss, TRAIL sensitization) is reported as 60% (active).
In the case of Cc1ccc2nc(-c3ccncc3)cc(C(=O)Nc3ccncc3)c2c1, the inhibition (viability loss, TRAIL sensitization) is reported as 54% (active).
